Experimental data from PubChem BioAssay AID624255 (Broad Institute, 2012).
Several values for one entry are separate records, joined by “and”; a condition that tells them apart may be missing. Equal values may be shown once. About 4,600 (6%) of roughly 77,000 compounds were called active. Another 1% or so got no clear call; they are omitted. Only a selection was taken, and actives are over-represented in it overall. Values without a mark were called inactive.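 Rule for the calls: active = mean inhibition above about 93%, with at least 55% of replicates each passing it (limit read from the data, passing the limit was not always enough); inconclusive = only one of those two conditions holds; inactive = neither condition holds.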

experiment: growth inhibition of T. cruzi in host fibroblasts – cell-based, beta-gal Tulahuen parasites, NIH3T3 host, luminescence, primary screen (AID 624255); conditions: T. cruzi beta-gal in NIH3T3, GalScreen luminescence, 90 h; at 8.34 µM; stronger effect = higher value

SMILES | inhibition
COc1ccc(-c2cnc3c(c2)C(=O)N([C@H](C)CO)C[C@@H](C)[C@H](CN(C)Cc2ccccc2)O3)cc1 | 19.2% and 75.6%
CO[C@@H]1CC[C@@H]2CCOc3ccc(C#N)cc3C(=O)N(C)C[C@@H](OC)[C@@H](C)C(=O)N(C)C[C@H]1O2 | 26.1%
COc1ccc(C#Cc2cnc3c(c2)C(=O)N([C@@H](C)CO)C[C@H](C)[C@@H](CN(C)C(C)=O)O3)cc1 | 110% (active)
C[C@@H](NC(=O)C[C@@H]1CC[C@@H]2[C@H](COC[C@@H](O)CN2C(=O)Nc2cccc(F)c2)O1)c1ccccc1 | 21.9%
C[C@@H]1CCCCO[C@@H](CN(C)C(=O)Nc2ccc(C(F)(F)F)cc2)[C@H](C)CN([C@H](C)CO)C(=O)c2cc(NC(=O)c3ccccc3)ccc2O1 | 94.9%
CNC(=O)C[C@@H]1CC[C@@H]2[C@@H](COc3ccc(NC(=O)Cc4cccs4)cc3C(=O)N2C)O1 | -40.4%
C[C@H]1CCCCO[C@@H](CN(C)Cc2ccc3c(c2)OCO3)[C@@H](C)CN([C@@H](C)CO)C(=O)c2cc(NC(=O)Nc3ccc(F)cc3)ccc2O1 | 77.3%
C[C@@H]1CN([C@H](C)CO)C(=O)c2cc(NC(=O)c3ccccc3)ccc2O[C@@H](C)CCCCO[C@H]1CN(C)S(=O)(=O)c1ccccc1 | -19.9%
CCC(=O)N(C)C[C@@H]1Oc2cc(-c3ccccc3OC)ccc2S(=O)(=O)N([C@H](C)CO)C[C@H]1C | 52.7%
Cc1ccc(S(=O)(=O)Nc2ccc3c(c2)CC(=O)N([C@H](C)CO)C[C@@H](C)[C@H](CN(C)S(=O)(=O)c2c(C)noc2C)O3)cc1 | -10.8%
CCCNC(=O)[C@@H]1[C@@H](CO)[C@@H]2Cn3c(cccc3=O)[C@H]1N2C(=O)C1CC1 | 38.4%
O=C(C[C@@H]1CC[C@@H]2[C@H](COC[C@H](O)CN2C(=O)Cc2ccccc2)O1)NC1CCC1 | 27.2%
COc1ccc(-c2ccc3c(c2)[C@@H]2[C@@H](CCN2C(=O)c2cccc(F)c2)[C@H](CO)N3)cc1 | 29.7%
C[C@H](CO)N1C[C@H](C)[C@@H](CN(C)Cc2ccc(C(=O)O)cc2)OCCCC[C@H](C)Oc2ccc(NC(=O)c3ccccc3)cc2C1=O | 20.3%
C[C@@H]1CCCCO[C@H](CN(C)C(=O)Nc2ccc(C(F)(F)F)cc2)[C@H](C)CN([C@H](C)CO)C(=O)c2cc(NC(=O)Nc3ccc(C(F)(F)F)cc3)ccc2O1 | 120% (active)
O=C(C[C@H]1CC[C@@H]2[C@H](COC[C@@H](O)CN2C(=O)Nc2cccc(F)c2)O1)NCc1ccccc1F | -36.9%
C[C@H](CO)N1C[C@H](C)[C@H](CN(C)C(=O)NC2CCCCC2)Oc2ccc(NC(=O)CCCN(C)C)cc2CC1=O | 25.8%
COC(=O)C[C@@H]1CC[C@H]2[C@H](COc3ccc(NC(=O)c4cccs4)cc3C(=O)N2C)O1 | 2.22%
O=C(Nc1cc(F)ccc1F)N1CCCCN2[C@H](CO)[C@@H](c3ccc(-c4cccnc4)cc3)[C@@H]2C1 | 69.1%
CN1C(=O)c2cc(NC(=O)NC3CCCC3)ccc2OC[C@@H]2O[C@@H](CC(=O)O)CC[C@H]21 | -32.1%
C/C=C/c1cnc2c(c1)C(=O)N([C@@H](C)CO)C[C@@H](C)[C@H](CN(C)Cc1ccccc1)O2 | -55.6%

SMILES | inhibition
Cc1noc(C)c1NC(=O)N(C)C[C@@H]1OCCCC[C@H](C)Oc2ccc(NC(=O)NC3CCCCC3)cc2C(=O)N([C@H](C)CO)C[C@@H]1C | 22.8%
C[C@H](CO)N1C[C@H](C)[C@@H](CN(C)C(=O)Nc2ccc3c(c2)OCO3)OCCCC[C@H](C)Oc2ccc(NC(=O)Nc3ccc4c(c3)OCO4)cc2C1=O | 66.3%
CCNC(=O)C[C@@H]1CC[C@H]2[C@@H](COc3ccc(NC(=O)c4ccccc4Cl)cc3C(=O)N2C)O1 | 1.97%
C[C@@H]1CN([C@@H](C)CO)C(=O)CCCn2cc(nn2)CO[C@@H]1CN(C)S(=O)(=O)c1cccc(F)c1 | -8.28%
COc1ccc(NC(=O)Nc2ccc3c(c2)C(=O)N([C@@H](C)CO)C[C@@H](C)[C@H](CN(C)C(=O)NC(C)C)OCCCC[C@H](C)O3)cc1 | 19.2%
CO[C@@H]1CN(C)C(=O)c2cc(NS(=O)(=O)c3cn(C)cn3)ccc2OC[C@@H](C)NC[C@H]1C | -12.5%
CC(C)C#Cc1ccc2c(c1)O[C@H](CN(C)Cc1ccccc1)[C@H](C)CN([C@@H](C)CO)S2(=O)=O | 111% (active)
C[C@H](CO)N1C[C@H](C)[C@H](CN(C)S(=O)(=O)c2cccc(F)c2)Oc2ncc(/C=C/c3ccccc3)cc2C1=O | 107% (active)
C[C@H](CO)N1C[C@H](C)[C@@H](CN(C)S(=O)(=O)c2ccccc2F)Oc2ncc(C#Cc3ccccc3F)cc2C1=O | 112% (active)
CC=Cc1ccc2n(c1=O)C[C@@H]1[C@@H](CO)[C@H](C(=O)N3CCc4ccccc4C3)N(C(=O)C3CCC3)[C@H]21 (mixture of isomers) | 39.9%
C[C@@H]1CN([C@@H](C)CO)C(=O)c2cc(NC(=O)Nc3cccc4ccccc34)ccc2O[C@H]1CN(C)Cc1ccc(Oc2ccccc2)cc1 | 121% (active)
C[C@@H](O)C#Cc1ccc([C@@H]2[C@H]3CN(C(=O)c4ccc5c(c4)OCO5)CCCCN3[C@H]2CO)cc1 | 71.8%
CO[C@H]1CN(C)C(=O)c2ccc(NC(C)=O)cc2OC[C@H](C)N(CC2CC2)C[C@@H]1C | 5.22%
O=C(c1cccnc1)N1CC[C@H]2[C@H](CO)Nc3ccc(-c4ccc(F)cc4)cc3[C@H]21 | 74.7%
C[C@@H]1CCCCO[C@H](CN(C)S(C)(=O)=O)[C@@H](C)CN([C@@H](C)CO)C(=O)c2cc(NC(=O)CCC(F)(F)F)ccc2O1 | 31.3%
C[C@@H]1CN([C@@H](C)CO)S(=O)(=O)c2ccc(C3=CCCC3)cc2O[C@@H]1CN(C)Cc1ccncc1 | 69.1%
Cc1noc(C)c1NC(=O)N(C)C[C@@H]1OCCCC[C@H](C)Oc2ccc(NS(=O)(=O)c3c(C)noc3C)cc2C(=O)N([C@@H](C)CO)C[C@@H]1C | -9.2%
C[C@@H]1CCCCO[C@@H](CN(C)Cc2ccccc2)[C@H](C)CN([C@H](C)CO)C(=O)c2cc(NC(=O)Nc3cccc4ccccc34)ccc2O1 | 112% (active)
CC(C)CC#Cc1ccc2c(c1)O[C@H](CN(C)C(=O)C1CC1)[C@@H](C)CN([C@@H](C)CO)S2(=O)=O | 115% (active)
C[C@@H]1CCCCO[C@@H](CN(C)C(=O)NC2CCCCC2)[C@@H](C)CN([C@@H](C)CO)C(=O)c2cc(NC(=O)C3CCCCC3)ccc2O1 | 69.2%
C[C@@H]1CN([C@@H](C)CO)S(=O)(=O)c2ccc(C#Cc3ccc(F)cc3)cc2O[C@H]1CN(C)C(=O)c1ccccn1 | 103% (active)

SMILES | inhibition
COc1ccc(-c2ccc3c(c2)[C@H]2[C@H](CCN2S(=O)(=O)c2ccccc2F)[C@H](CO)N3)cc1 | 14.9%
CCCN1[C@H](C(=O)NC2Cc3ccccc3C2)[C@@H](CO)[C@@H]2Cn3c(cccc3=O)[C@@H]21 | -19.6%
C[C@H](CO)N1C[C@H](C)[C@H](CN(C)S(=O)(=O)c2ccccc2)Oc2ncc(-c3cccc(C(F)(F)F)c3)cc2C1=O | 118% (active)
CN1C(=O)c2cc(NS(C)(=O)=O)ccc2OC[C@@H]2O[C@@H](CC(=O)NCc3ccc(-c4ccccc4)cc3)CC[C@H]21 | 6.8%
COCC(=O)N1CCCCN2[C@H](CO)[C@H](c3ccc(-c4ccc(OC)cc4)cc3)[C@H]2C1 | 46.5%
O=C(C[C@@H]1C[C@H]2c3cc(NC(=O)CC4CC4)ccc3O[C@H]2[C@@H](CO)O1)NCc1ccc2c(c1)OCO2 | 30.3%
O=S(=O)(c1ccccc1)N1CCCCN2[C@@H](CO)[C@H](c3ccc(C#Cc4cccnc4)cc3)[C@@H]2C1 | 90.8%
CCCNC(=O)N(C)C[C@H]1Oc2ncc(C#CC(C)C)cc2C(=O)N([C@@H](C)CO)C[C@@H]1C | 53.3%
C[C@@H]1CCCCO[C@@H](CN(C)CC2CC2)[C@@H](C)CN([C@H](C)CO)C(=O)c2cc(NC(=O)Nc3cccc4ccccc34)ccc2O1 | 86.5%
O=C(CC1CC1)N1CC[C@@H]2[C@H](CO)Nc3ccc(-c4ccc(F)cc4)cc3[C@@H]21 | 89.6%
CO[C@H]1CN(C)C(=O)c2ccc(NC(C)=O)cc2OC[C@H](C)N(C(=O)c2ccccc2)C[C@H]1C | -19.6%
CN(C)C(=O)[C@@H]1[C@@H](CO)[C@@H]2Cn3c(ccc(-c4ccccc4F)c3=O)[C@@H]2N1C(=O)C1CC1 | 30.9%
CN(C)CC#Cc1ccc([C@H]2[C@H]3CN(S(=O)(=O)c4ccccc4F)CCCCN3[C@H]2CO)cc1 | 106% (active)
O=C(C[C@@H]1C=C[C@H](NC(=O)Nc2ccc3c(c2)OCO3)[C@H](CO)O1)NCc1ccccc1 | 17.2%
C[C@@H]1CN([C@@H](C)CO)S(=O)(=O)c2ccc(C#Cc3cccc(F)c3)cc2O[C@H]1CN(C)S(=O)(=O)c1cn(C)cn1 | 61.3% and -15.4%
CN(C)C(=O)C[C@@H]1C[C@@H]2c3cc(NC(=O)c4ccc5c(c4)OCO5)ccc3O[C@@H]2[C@H](CO)O1 | -59.5%
COCC(=O)N1[C@H](CO)[C@@H](c2ccc(C#Cc3ccccc3F)cc2)[C@@H]1C#N | 97.7% (active)
C[C@@H]1CN([C@H](C)CO)C(=O)c2cc(C#CC3CCCC3)cnc2O[C@H]1CN(C)C(=O)C1CC1 | 32.3%
CCCNC(=O)C[C@H]1C[C@@H]2c3cc(NS(=O)(=O)c4cccc(OC)c4)ccc3O[C@@H]2[C@@H](CO)O1 | -11.6%
C[C@H](O)C#Cc1ccc([C@@H]2[C@H]3CN(S(=O)(=O)c4ccccc4)CCCCN3[C@H]2CO)cc1 | 107% (active)
CCNC(=O)Nc1ccc2c(c1)C(=O)N(C)[C@H]1CC[C@@H](CC(=O)N[C@H](C)c3ccccc3)O[C@@H]1CO2 | 13.7%
